Measured values reported in PubChem BioAssay (NCI).
Compounds without any hit were thinned out: in the full panel of roughly 79,000, 15% have a hit. A number with no mark means an inactive call. Active and inactive are the calls of the source. Rule as the data show it: active = growth inhibition above about 70%; inactive = the rest.

Key:
[1] = NCI Yeast Anticancer Drug Screen. Data for the rad50 strain (AID 155);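 also: 0% = growth of vehicle-only cultures of the same strain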; conditions: S. cerevisiae rad50 strain growth inhibition, hits give high values
Procedure, shortened: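 DNA repair mutant yeast, compound exposure, growth read-out; inhibition is taken relative to vehicle.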

[2] = NCI Yeast Anticancer Drug Screen. Data for the mec2-1 strain (AID 157); conditions: S. cerevisiae mec2-1 strain, hits give high values
Procedure, shortened: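 Compounds were applied to mec2-1 yeast cells. Their growth was then compared with that of vehicle-treated cultures to give growth inhibition.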

[3] = NCI Yeast Anticancer Drug Screen. Data for the sgs1 mgt1 strain (AID 161);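 also: 0% = growth of cultures given vehicle only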; conditions: S. cerevisiae sgs1 mgt1 strain, hits give high values
Procedure, shortened: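 Yeast cells carrying a defined DNA-repair defect were exposed to test compounds. Growth inhibition was measured relative to vehicle-treated controls.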

[4] = NCI Yeast Anticancer Drug Screen. Data for the cln2 rad14 strain (AID 165);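 also: 0% = growth equal to vehicle treated cultures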; conditions: S. cerevisiae cln2 rad14 strain, hits give high values
Procedure, shortened: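 Strain: cln2 rad14 yeast, altered in cell cycle control and DNA damage repair. Read-out: growth inhibition vs vehicle.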

[5] = NCI Yeast Anticancer Drug Screen. Data for the bub3 strain (AID 167); conditions: S. cerevisiae bub3 mutant strain, hits give high values
Procedure, shortened: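 In this screen, a yeast mutant lacking normal mitotic checkpoint function is challenged with compound. Relative growth versus vehicle gives the inhibition value.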

[6] = NCI Yeast Anticancer Drug Screen. Data for the mlh1 rad18 strain (AID 175); conditions: S. cerevisiae mlh1 rad18 strain growth inhibition, hits give high values
Procedure, shortened: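 A repair-deficient yeast strain is exposed to test compound, and growth is scored relative to vehicle-treated controls.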

[7] = at 5.0 µM (retest, dose inferred, filed as 0.5)
[8] = at 50.0 µM (retest, dose inferred, filed as 5.0)

Row | Structure (SMILES) | growth inhibition [1, 7] | growth inhibition [1, 8] | growth inhibition ([1]; at 50.0 µM) | growth inhibition [2, 7] | growth inhibition [2, 8] | growth inhibition ([2]; at 50.0 µM) | growth inhibition [3, 7] | growth inhibition [3, 8] | growth inhibition ([3]; at 50.0 µM) | growth inhibition [4, 7] | growth inhibition [4, 8] | growth inhibition ([4]; at 50.0 µM) | growth inhibition [5, 7] | growth inhibition [5, 8] | growth inhibition ([5]; at 50.0 µM) | growth inhibition [6, 7] | growth inhibition [6, 8] | growth inhibition ([6]; at 50.0 µM)
1 | CS(=O)(=O)C(c1nc2nnc(NC(=O)Nc3ccc(Cl)cc3)n2[nH]c1=O)c1nc2nnc(NC(=O)Nc3ccc(Cl)cc3)n2[nH]c1=O | -14% | 11% | 32.2% | -20% | 23% | 74.5% (active) | 1% | -7% | 24.6% | -36% | 3% | 30.6% | -41% | 19% | 71.3% (active) | -19% | 32% | 62.5%
2 | O=c1[nH]c(=O)c2cc([N+](=O)[O-])cc([N+](=O)[O-])c2[nH]1 | 9% | 75% (active) | 50.6% | 6% | 57% | 73.7% (active) | 12% | 78% (active) | 54.9% | -3% | 63% | 25.7% | 8% | 70% (active) | 78.3% (active) | 5% | 38% | 75% (active)
3 | COC(=O)N/N=C(\C)C(CN1CCOCC1)C(c1ccccc1)c1cc2ccccc2oc1=O (stereo not given) | 10% | 57% | -0.75% | -4% | 56% | 7.15% | 14% | 64% | -5.55% | 14% | 70% (active) | 10.9% | 21% | 74% (active) | 8.15% | 7% | 61% | 2.25%
4 | Cc1ccc(NC(=O)CC2SC(=Nc3ccc(Cl)cc3)NC2=O)cc1C (stereo not given) | 79% (active) | -11% | 99.2% (active) | 57% | 5% | 99.5% (active) | 65% | 0% | 99.3% (active) | 41% | 18% | 98.3% (active) | 89% (active) | 11% | 99.1% (active) | 31% | 12% | 99.2% (active)
5 | O=c1oc2ccccc2c(O)c1/C=N/C(=S)Nc1ccccc1 | 13% | 93% (active) | 71% (active) | -3% | 87% (active) | 34.5% | 6% | 88% (active) | 18.5% | 0% | 32% | 20.8% | 12% | 92% (active) | 46.9% | 9% | 97% (active) | 76% (active)
6 | CCCCCCCCCCCCNC(=O)OCC(C)O (stereo not given) (tested in a mixture with another compound) | 95% (active) | 97% (active) | 98.2% (active) | 76% (active) | 93% (active) | 96.6% (active) | 96% (active) | 98% (active) | 98.9% (active) | 81% (active) | 88% (active) | 97.9% (active) | 84% (active) | 74% (active) | 99.4% (active) | 93% (active) | 91% (active) | 98.5% (active)
7 | CCOC(=O)C1SC(=S)N(C)C1=O (stereo not given) | 3% | 99% (active) | 99.2% (active) | -2% | 99% (active) | 99.5% (active) | 8% | 99% (active) | 99% (active) | -7% | 99% (active) | 99.1% (active) | -3% | 98% (active) | 99.4% (active) | 19% | 98% (active) | 99.4% (active)
8 | CCC1(O)c2ccccc2C(O)(CC)c2ccccc21 (stereo not given) | 11% | 28% | 74% (active) | 3% | 40% | 89.6% (active) | 5% | 53% | 23.4% | 3% | 21% | 96.5% (active) | 7% | 54% | 97% (active) | 14% | 68% | 97.7% (active)
9 | Cc1cc(Cl)cc2c1NC(=O)C2(O)C/C(=N/NC(=O)CC#N)c1cccc([N+](=O)[O-])c1 (stereo not given) | 4% | 20% | 59.1% | -13% | 35% | 38.1% | -1% | -4% | 62.2% | -3% | 1% | 9.4% | 1% | 13% | 15.4% | 1% | -23% | 76.8% (active)
10 | NC1c2ccccc2-c2ccc([N+](=O)[O-])cc21 (stereo not given) | 12% | -2% | 40% | 4% | -24% | -7.35% | 4% | 35% | 26.6% | -24% | -4% | -9.3% | 1% | 3% | -12.2% | 14% | 38% | 39.9%
